Experimental data reported in PubChem BioAssay (NCATS).
Inconclusive results are not listed. Calls of active or inactive are those of the source. Calls follow the shape of the dose curve; as a rule, active = well fitted inhibition curve with a large enough effect; inconclusive = small, poorly fitted or top-dose-only effect; inactive = flat fitted curve, though single readings scatter.

How the values were obtained:
Experiment in all cases: qHTS profiling for inhibitors of Plasmodium falciparum proliferation (AID 504749); also: nearly all actives have a fitted effect of over 60% in size
Details in all cases: P. falciparum in erythrocytes, SYBR Green DNA, 72 h; series mostly up to 28.7 µM
[1] = test system: CP335
How it was run: (§1)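 P. falciparum-infected erythrocytes (0.3% parasitemia, 2.5% hematocrit final) were exposed to compounds for 72 h at 37 C in 5% CO2, then lysed with SYBR Green buffer overnight at room temperature; parasite DNA fluorescence was normalized to artemisinin and DMSO controls.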

[2] = test system: DFO2036
How it was run: as §1

[3] = test system: DIV14
How it was run: as §1

[4] = test system: DIV30
How it was run: as §1

[5] = test system: Dd2
How it was run: as §1

[6] = test system: ECU
How it was run: as §1

[7] = test system: FAB9
How it was run: as §1

[8] = test system: GB4
How it was run: as §1

[9] = test system: HB3
How it was run: as §1

[10] = test system: ICS
How it was run: as §1

[11] = test system: JCK
How it was run: as §1

[12] = test system: N140
How it was run: as §1

[13] = test system: P93_24
How it was run: as §1

[14] = test system: P94_40
How it was run: as §1

[15] = test system: PC15
How it was run: as §1

[16] = test system: PC26
How it was run: as §1

[17] = test system: PC49
How it was run: as §1

[18] = test system: SC27B
How it was run: as §1

[19] = test system: PAD
How it was run: as §1

[20] = test system: DIV17
How it was run: as §1

Measured: Potency
Potency is read from the fitted curve at half-maximal effect.

O=C1NCN(c2ccccc2)C12CCN(CC1COc3ccccc3O1)CC2 (stereo unspecified)
active: [10] 8.91 µM
not listed: [19] | [20]
inactive: all other assays above

C=C(C)[C@H]1Cc2c(ccc3c2O[C@@H]2COc4cc(OC)c(OC)cc4[C@@H]2C3=O)O1
active: [10] 11.2 µM
not listed: [1] | [3] | [4] | [8] | [14] | [20]
inactive: all other assays above

CC(CCc1ccccc1)NC(C)C(O)c1ccc(O)cc1 (stereo unspecified)
inactive: [2] | [6] | [7] | [9] | [10] | [11] | [19] | [17] | [18]
active: [3] 9.53 µM | [5] 11.2 µM

Fc1ccc(C(OCCN2CCN(CCCc3ccccc3)CC2)c2ccc(F)cc2)cc1
active: [1] 9.53 µM | [2] 11.2 µM | [3] 10.7 µM | [20] 10.7 µM | [6] 10 µM | [8] 15.1 µM | [9] 8.91 µM | [10] 3.55 µM | [11] 11.2 µM | [12] 5.01 µM | [13] 4.47 µM | [14] 7.94 µM | [19] 8.91 µM | [15] 11.2 µM | [16] 12 µM | [17] 8.91 µM | [18] 8.91 µM

Cc1cccc(C)c1NC1=NCCCS1
inactive: [6] | [7] | [9] | [11] | [15] | [18]
active: [5] 12.6 µM | [8] 8.49 µM | [10] 12.6 µM

CC(C)(C)NCC(O)c1cc(Cl)c(N)c(Cl)c1 (stereo unspecified)
inactive: [2] | [7] | [9]
active: [3] 12 µM | [20] 8.49 µM | [5] 12.6 µM | [8] 7.57 µM | [10] 11.2 µM | [12] 8.91 µM | [14] 7.94 µM | [19] 7.94 µM

c1ccc(C2CC2)c(OCC2=NCCN2)c1
not listed: [3] | [5] | [8] | [20]
inactive: all other assays above

Oc1ccc(Cl)cc1Cc1ccccc1
active: [3] 7.57 µM | [20] 7.57 µM | [4] 10.7 µM | [5] 10 µM | [6] 11.2 µM | [8] 8.49 µM | [9] 12.6 µM | [10] 2 µM | [12] 7.94 µM | [14] 12.6 µM | [19] 11.2 µM | [16] 15.1 µM | [18] 10 µM
inactive: [7]

O=[N+]([O-])c1cc([As](=O)(O)O)ccc1O
active: [1] 4.55 µM | [2] 3.55 µM | [4] 5.73 µM | [5] 3.55 µM | [6] 3.16 µM | [7] 3.55 µM | [8] 4.55 µM | [9] 3.16 µM | [10] 3.16 µM | [12] 3.55 µM | [18] 3.55 µM

NCC(O)c1ccc(O)cc1 (stereo unspecified)
not listed: [3]
inactive: all other assays above

Oc1cc(Cl)ccc1Oc1ccc(Cl)cc1Cl
active: [2] 10 µM | [3] 3.01 µM | [20] 6.01 µM | [4] 6.75 µM | [5] 11.2 µM | [6] 6.31 µM | [7] 11.2 µM | [8] 4.78 µM | [9] 8.91 µM | [10] 1.58 µM | [11] 11.2 µM | [12] 3.16 µM | [13] 6.31 µM | [14] 4.47 µM | [19] 5.01 µM | [15] 7.08 µM | [16] 7.57 µM | [17] 12.6 µM | [18] 4.47 µM

CC1NCCOC1c1ccccc1 (stereo unspecified)
not listed: [3] | [8]
inactive: all other assays above

CCCN1CCC[C@@H]2Cc3[nH]ncc3C[C@H]21
inactive: [1] | [3] | [20] | [4] | [8] | [16]

c1ccc2c(c1)Nc1ccccc1S2
inactive: [5] | [7] | [11] | [12] | [17] | [18]
active: [1] 8.49 µM | [3] 6.75 µM | [20] 7.57 µM | [8] 3.79 µM | [10] 12.6 µM

c1ccc2c(c1)OCC(C1=NCCN1)O2 (stereo unspecified)
not listed: [1] | [3] | [8] | [10] | [17] | [20]
inactive: all other assays above

C#CCOC(C(=O)OCCN(C)C)(c1ccccc1)c1ccccc1
not listed: [1] | [5] | [6] | [10] | [13] | [20]
inactive: all other assays above

Clc1cccc(N2CCNCC2)c1
not listed: [1] | [3] | [5] | [8] | [20]
inactive: all other assays above

CCC1(C2=NCCN2)Cc2ccccc2O1 (stereo unspecified)
active: [1] 8.49 µM | [5] 10 µM | [8] 8.49 µM | [12] 12.6 µM | [14] 12.6 µM
not listed: [2] | [3] | [4] | [13] | [18] | [20]
inactive: all other assays above
